Measured values reported in ChEMBL document CHEMBL3988442, “University of Dundee, Small-Polar-MMV Screening Library” (2021).

target: AMP-activated protein kinase, AMPK (Homo sapiens) (UniProt P54646+O43741+P54619+Q9UGJ0+Q9Y478+Q13131+Q9UGI9); assay: AMP-dependent Kinase enzyme assay. An in vitro enzyme assay that detects ADP turnover that is directly proportional to AMPK activity. This uses naive AMPK that is activated during the assay with MK-8722; assay type: functional; parameters: scale not given: direction of the effect not stated beside the values; conditions: 30 µM

| SMILES | Percent Effect [%] |
| --- | --- |
| COc1ccc(OC2CCN(C(=O)c3cnc(C)s3)CC2)cc1 | -2.19 |
| COc1ccc(CN2C[C@@H]3CC[C@H](C2)N(S(=O)(=O)C2CC2)C3)cc1 | 10.7 |
| Cc1ncc(CNC(CCO)C2CCCCC2)s1 (centres undefined) | 4.05 |
| CN(Cc1cnc(N)nc1)C(=O)C1CCN(C(=O)C2CCCC2)CC1 | -0.173 |
| Cc1ccc(C2CSCCN2CCS(C)(=O)=O)cc1 (centres undefined) | -3.45 |
| CN(C)c1nc(N)nc(CN2CCCC(c3ccccc3)CC2)n1 (centres undefined) | -3.69 |
| Clc1ccc2cccnc2c1CNC1CCc2ncnn2C1 (centres undefined) | 3.85 |
| CCNC(=O)CN1CCc2c(Br)ccc(F)c2C1 | -1.06 |
| CC1(c2ncc(CN3CCOCC3)cn2)CCCCO1 (centres undefined) | 9.84 |
| CCc1nc(N)nc(NCCC(=O)NC2CCCCC2)c1C | 0.541 |
| COc1ccccc1C1CCN(C(=O)CN2C(=O)OC(C)(C)C2=O)CC1 | -11.8 |
| O=S(=O)(c1cn[nH]c1)N1CCC(O)(CN2CCOCC2)C1 (centres undefined) | 3.92 |
| Cc1ccc(C)c(CC(=O)NC2CCS(=O)(=O)CC2)c1 | -4.86 |
| CC1CCCN(c2ncc(-c3ccccc3F)c(-c3nccn3C)n2)C1 (centres undefined) | 9.01 |
| FC(F)(F)c1cccc(OC2CCN(Cc3ncc[nH]3)CC2)c1 | 7.66 |
| CCOC(=O)N(C)C1CCN(Cc2cnc3ccccn23)CC1 | 0.795 |
| O=S(=O)(NCC1(c2cccs2)CCOCC1)c1cccnc1 | -2.3 |
| COc1ncc(CN2CCC3(CCNC(=O)CC3)CC2)cn1 | -1.6 |
| CNC(=O)C1(C)CN(S(=O)(=O)c2cccc(OC)c2)CCO1 (centres undefined) | 4.63 |
| CC1(C)CC(C(=O)N2CCC3(CCC(=O)N(C4CC4)C3)CC2)CCO1 (centres undefined) | -0.458 |

| SMILES | Percent Effect [%] |
| --- | --- |
| O=C(Cc1c(F)cccc1Cl)Nc1cc(N2CCCC2)ncn1 | 4.4 |
| CCn1nc(C)cc1C(=O)OCC1CC(=O)N(Cc2ccccc2)C1 (centres undefined) | 38.6 |
| COc1cccc(S(=O)(=O)N2CCOC(C)(C(N)=O)C2)c1 (centres undefined) | 22.4 |
| COc1cccc(C)c1C(=O)N1CCc2ncnc(NCCO)c2CC1 | -1.45 |
| CNC(=O)C1Cc2ccccc2CN1C(=O)CC(C)C (centres undefined) | -7.28 |
| Cc1cc(NC(=O)N2CCC[C@@H]2CO)nn1-c1cccc(Cl)c1 | -3.24 |
| CN(C)c1cccc(C(=O)N2CCn3c(nnc3C3CC3)C2)c1 | -2.33 |
| CC(Cc1cccc(F)c1)C(=O)NS(=O)(=O)c1cnn(C)c1 (centres undefined) | -5.21 |
| Cc1ccnc(NC(=O)c2ccc(Br)o2)c1 | 5.24 |
| Cc1noc(C)c1CN(C)C(=O)c1nc(N2CCCC2)ncc1Cl | 3.43 |
| CCCn1cc(-c2cc(C(=O)N(C)C)c3cccc(C)c3n2)cn1 | 7.04 |
| COCCC(=O)N1CCCC(CCc2ccc(F)c(F)c2)C1 (centres undefined) | 8.62 |
| Fc1cccc(CN2CCC[C@@H](Cn3nnc(-c4ccccn4)n3)C2)c1 | 10.2 |
| CC(=O)N[C@H]1CCO[C@@H](c2cccc(NC(=O)c3cccc(F)c3)c2)C1 | 6.73 |
| O=C(Cn1ccc2ncccc2c1=O)N1CCSCC1 | -4.34 |
| CC(CO)NC(=O)Nc1ccc(CC#N)cc1 (centres undefined) | -1.29 |
| Cc1nnsc1CN1CC[C@@](O)(C2CCC2)[C@H](C)C1 | -5.82 |
| CCCC(=O)NC1CCCN(c2cncc(Br)c2)C1 (centres undefined) | 22.4 |
| COc1ccccc1CCNC(=O)N(C)C(C)CS(C)(=O)=O (centres undefined) | -5.38 |
